Molecules are shown by their SMILES. Among all 3,600 compounds or so, about 100 (2.8%) were called active. Only a sample is shown. Values without a mark were called inactive.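 The calls were made as follows: active = inhibition above 30% at one or more concentrations, seen consistently on every test date; inconclusive = results that disagree between repeat test dates; inactive = the rest.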

This experiment is described as follows: biotin-GST/anti-GST TR-FRET signal inhibitors, dose response, artefact control for Vif-APOBEC3G degradation inhibitor project, biochemical (AID 1117362).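 Also: biotinylated GST protein used in place of GST-Vif 1-94 and biotin-A3G peptide; detects fluorescence quenchers or blockers of GST binding to anti-GST antibody.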 The settings on record: TR-FRET counter screen; series mostly up to 100 µM; inhibition: at the top concentration. (In general: Time-resolved FRET reads energy transfer from a long-lived donor to a nearby acceptor.)
Turning to `CC/C(=C\C(=O)c1ccncc1)Nc1ccc(O)cc1`, the “inhibition” value is 20.5%. Regarding `O=C(OC1CCCCC1)c1ccc2c(c1)C1C=CCC1C(C(=O)O)N2` (stereo not drawn), the “inhibition” value is 15.7%. In the case of `CCn1c(SCC(=O)Nc2cc(C)on2)nnc1-c1cccnc1`, the “inhibition” value was 15%. `COC(=O)Cn1c(CCC(=O)O)ccc1-c1ccccc1`: the “inhibition” value is 1.29%. For `COc1ccc(-n2c(C)cc(C(=O)CSc3nn4c(=O)c(C(C)(C)C)nnc4s3)c2C)cc1` the value was -3.69%. For `O=C(O)CCCCC1CCSS1` (stereo not drawn), the “inhibition” value was -2.13%.

On to `COc1ccc2[nH]c(=O)c(CN(Cc3ccco3)C(c3nnnn3Cc3ccccc3)C(C)C)cc2c1` (stereo not drawn), for which the “inhibition” value was 8.05%. Regarding `Cc1cc(C(=O)CSc2nnc(-c3ccco3)o2)c(C)n1Cc1ccco1`, the “inhibition” value is 0.59%. In the case of `COc1cccc(-n2c(Cc3cc(=O)[nH]c(=O)[nH]3)nnc2SCC(=O)NC2CCCC2)c1`, the “inhibition” value was -1.98%. Regarding `CCN(C(=O)c1coc(=O)c(Br)c1)c1ccc2c(c1)OCO2`, the “inhibition” value was 25.4%. Take `COc1cc(C(=O)NCC(c2ccco2)N2CCCC2)ccc1OCc1c(C)noc1C` (stereo not drawn): the “inhibition” value was 4.39%.

As for `CCOC(=O)c1cc(NC(=O)N2CCCc3ccccc32)c(C)nc1C`, the “inhibition” value was -1.62%. Regarding `Cc1ccc[n+](-c2[nH]c(=O)sc2/C=N/NC(=O)c2ccccc2[O-])c1`, the “inhibition” value was 0.56%. Take `Clc1ccc(OCc2nn3c(-c4ccco4)nnc3s2)c(Cl)c1`: the “inhibition” value is -1.9%.

`Cc1cc(C(=O)CSc2nnnn2C)c(C)n1CCc1ccc(Cl)cc1`: the “inhibition” value is 5.37%. In the case of `Cc1ccc(/C=C/C(=O)Nc2cccc(S(=O)(=O)N3CCOCC3)c2)o1` it was 3.12%; in that of `CN(C)C(=O)c1nc2ccc(Cl)cn2c1CN1CCCC(OCc2ccccc2)C1` (stereo not drawn), 5.59%.

With `O=C(Nc1ccn(-c2ccccc2)n1)c1ccccc1Br`, the “inhibition” value was -3.02%.

With `Cc1ccc2cc(C(c3nnnn3Cc3ccccc3)N3CCc4ccccc43)c(=O)[nH]c2c1` (stereo not drawn), the “inhibition” value is -2.82%. In the case of `Cc1occc1-c1nnc(SCC(=O)N2CCN(c3ccccc3)CC2)n1C`, the “inhibition” value was 11.3%.

Regarding `Cc1cc(C(=O)O)ccc1-n1c(C)ccc1C`, the “inhibition” value was 4.73%. For `Cc1ccc(CCC(=O)Nc2ccc(S(N)(=O)=O)cc2)o1` the value was 2.11%; for `O=C(Nc1ccc(F)cc1)C(c1ccccc1)N1CCN(S(=O)(=O)c2ccc3ccccc3c2)CC1` (stereo not drawn), -1.89%. With `COC(=O)c1ccc(COc2ccccc2/C=C(\C#N)C(=O)Nc2c(C)cc(C)cc2C)cc1`, the “inhibition” value was -3.51%. On to `Cc1ccc(NC(=O)CN(C)C(=O)c2cccc(-n3cccc3)c2)cc1`, for which the “inhibition” value was 1.89%. For `CN(CC(=O)Nc1cccc(F)c1)C(=O)c1cccc(-n2cccc2)c1` the value was -2.98%; for `COC(=O)C1=C(C)NC(=O)/C1=C\c1cc(C)n(-c2ccccc2C)c1C`, 0.71%.

As for `CCOc1ccc(NCC2CCOC(C)(C)C2)cc1` (stereo not drawn), the “inhibition” value was 9.47%. With `CCCN1C(=O)S/C(=C\c2ccc(N3CCOCC3)cc2C)C1=O`, the “inhibition” value is 3.79%. For `O=C(/C=C/c1ccco1)NC(=S)Nc1ccccc1N1CCOCC1` the value was 4.93%; for `COc1ccc(C2=CC(c3ccc(Cl)cc3)n3cnnc3N2)cc1OC` (stereo not drawn), -9.19%. `CCC(C)(C)n1nnnc1C(c1ccc2ncccc2c1)N1CCN(c2ccc(O)cc2)CC1` (stereo not drawn): the “inhibition” value is 11.3%. As for `O=C(c1cc(-c2ccco2)on1)N1CCN(c2ccccc2)CC1`, the “inhibition” value is -4.83%. Take `COc1cccc(C(C#N)N2CCCCC2)c1O` (stereo not drawn): the “inhibition” value is 0.26%. As for `CN1CCC(N(C)C(=O)COc2ccccc2-c2ccccc2)CC1`, the “inhibition” value is 5.49%.

As for `COc1cccc(C2C(C#N)=C(N)OC3=C2C(=O)CC(c2ccco2)C3)c1OCc1ccc(F)cc1` (stereo not drawn), the “inhibition” value is 1.37%. Take `COc1ccc(NC(=S)NCCc2ccccc2OC)c(OC)c1`: the “inhibition” value was -8.17%. For `CC(=O)c1cccc(NC(=O)CN2C(=O)NC3(CCCCCCC3)C2=O)c1`, the “inhibition” value was 5.93%.

For the compound `CC(C)OC(=O)c1cccc(C(=O)O)n1`, the “inhibition” value is 0.71%.

Regarding `C/C(N)=C(/C#N)C(=O)CSc1nnc(NC(C)C)s1`, the “inhibition” value was 18.7%.

As to `CCOC1(OCC)N=C(N)C2(C#N)C(c3cccc(OC)c3OC)C12C#N` (stereo not drawn), the “inhibition” value is 5.56%.

Regarding `CNC(=O)[C@@H]1C[C@H]1[C@@H](NC(=O)OCc1ccccc1)c1ccccc1`, the “inhibition” value is 2.14%. With `CCOC(=O)C1=C(C)N=C2SC(C(=O)OC)=CC(=O)N2C1c1cc(OC)c(OC)c(OC)c1` (stereo not drawn), the “inhibition” value was 0.25%.

For the compound `CCOc1ccc(Nc2nc3ccccc3n3nnnc23)cc1`, the “inhibition” value was -1.63%.

As for `c1cn2cc(CSC3CCCCC3)nc2s1`, the “inhibition” value was 2.38%. Consider `CNc1ccccc(-c2ccc3cc4c(cc3n2)OCO4)c1=O`, for which the “inhibition” value was 6.22%. `CCOC(=O)/C=C1\SCC(=O)N1CC(=O)NC(C)c1ccc(F)cc1` (stereo not drawn): the “inhibition” value was 0.82%. As for `CN(C)c1ccc(NC(=O)CSc2nc3ccccc3c(=O)n2C2CCCCC2)cc1`, the “inhibition” value was 2.21%. `CC(C)(C)OC(=O)N(Cc1ccccc1)Cc1cccc(OCc2cccc(NC(=O)c3ccccc3)c2)c1`: the “inhibition” value is 1.79%.

With `COc1ccc(S(=O)(=O)Cc2ccc(C(=O)N3CCN(c4ccccc4)CC3)o2)cc1`, the “inhibition” value is 2.72%. For `O=C(C1CCCN1S(=O)(=O)c1cccc2cccnc12)N1CCN(c2ccccc2)CC1` (stereo not drawn) the value was 18%; for `Cc1cc(C(=O)CSc2nc3ccccc3c(=O)[nH]2)c(C)n1C`, 2.05%; for `Oc1ccc2ccccc2c1C1Nc2cccc3cccc(c23)N1`, 1.78%.

Broadly, the inhibition is the relative decrease from the control value, in per cent.

(Values after PubChem BioAssay AID1117362 (Southern Research Institute, 2015).)
